The text below walks through data of paper PMC4552634, “A New Set of Chemical Starting Points with Plasmodium falciparum Transmission-Blocking Potential for Antimalarial Drug Discovery” (PLoS ONE, 2015).

About 3,200 (25%) of roughly 13,000 compounds showed an effect of 50% or more. Some of the results follow.

This assay concerns P. falciparum stage V gametocytes. The arrangement: BacTiter-Glo ATP luminescence viability of purified stage V gametocytes in 384-well plates, per cent inhibition versus DMSO. Conditions: 48 h, 5 µM; inhibitor.
The % Inhibition is the change of the read-out against control, counted positive when it falls. On to `CC(O)C1CCCCN1C(=O)c1cccc(-c2ccc(-c3nc4ccccc4[nH]3)s2)c1` (stereo not drawn) [TCMDC-132332], for which the “% Inhibition” value is listed as 27.09%. To `CCCNC(=O)c1cncc(-c2ccc(CNC(CC)c3ccccc3)cc2)c1` (stereo not drawn) [TCMDC-134238] belongs -1.576%; to `COc1cccc(CCNCCCCCCNCCc2ccc(Cl)cc2)c1` [TCMDC-131284], 113.2%. To `CC(C)(C)c1ccc(NC(=O)N[C@@H]2CCN(c3ccnc4ccccc34)C2)cc1` [TCMDC-141573] belongs 101%; to `Cc1nc2nc(N)nc(N)c2c(C)c1Cc1ccccc1Cl` [TCMDC-137668], -12.71%; to `CN1CCC(N(C)c2nccc(N3CCN(Cc4cncn4Cc4ccccc4)CC3)n2)CC1` [TCMDC-125095], -8.441%.

Consider `Cc1cc(N(C)CCCN(C)C)nc(Nc2ccc(Br)cc2)n1` [TCMDC-136888], for which the “% Inhibition” value worked out at 36.7%.

Take `O=C(/C=C/c1ccc(Cl)c(Cl)c1)NCCCCCN1CCC(NC(=O)Nc2cc(F)ccc2F)CC1` [TCMDC-135713]: the “% Inhibition” value is -50.93%. As for `CCOc1ccc(OCCCON2C(N)=NC(N)=NC2(C)C)cc1` [TCMDC-131735], the “% Inhibition” value is given as -0.1444%. To `Nc1nc(N)c2cc(N(Cc3ccccc3)Cc3ccccc3)ccc2n1` [TCMDC-137850] belongs -9.254%; to `CNC(=O)C1Cc2c([nH]c3cc(Cl)ccc23)C2(CCN(CCc3ccccc3)CC2)N1` (stereo not drawn) [TCMDC-141299], -88.09%; to `Cc1cc(OCCN2CCCCC2)ccc1NC(=O)c1cccc2c(=O)n(Cc3ccc(Cl)cc3)cnc12` [TCMDC-136727], 103.4%. `CCCCOc1ccc(-c2nc3ccccc3[nH]2)cc1` [TCMDC-123930]: the “% Inhibition” value was determined as 57.83%. In the case of `O=C(/C=C/c1ccc(Cl)c(Cl)c1)NCCCCCN1CCCN(C(=O)Nc2cccc(F)c2)CC1` [TCMDC-135745], the “% Inhibition” value is -38.92%.

Take `CCCCCN(C(=O)Nc1cc(C(F)(F)F)cc(C(F)(F)F)c1)C(C)c1nc2ccccc2c(=O)n1CC` (stereo not drawn) [TCMDC-124043]: the “% Inhibition” value is recorded as -29.97%. As to `CCN1CCN(CCCNc2c3ccccc3nc3ccccc23)CC1` [TCMDC-137546], the “% Inhibition” value is 84.24%. Under `COC(=O)c1ccc(CC(C)NCC(O)c2cc(Cl)c(N)c(Cl)c2)cc1` (stereo not drawn) [TCMDC-131421] stands 9.503%; under `COc1ccc(Nc2nc(NN=Cc3cc(Cl)ccc3O)nc(Nc3ccccc3)n2)cc1` [TCMDC-124115], 59.23%; under `O=c1ccccn1CCCC1CCCCN1` (stereo not drawn) [TCMDC-140731], 9.489%. To `CCC(C)c1cnc2nc(N)nc(N)c2c1C` (stereo not drawn) [TCMDC-137718] belongs 7.013%. To `COc1ccc(-c2ccc(NC(=O)c3ccc(Cl)cc3)cc2)cc1CN1CCNCC1` [TCMDC-133338] belongs 93.69%; to `CN1CCCC(CN2CCN(Cc3ccc(-c4cccc(-c5nc6ccc(F)cc6[nH]5)c4)cc3)CC2)C1` (stereo not drawn) [TCMDC-133883], 67.8%. On to `O=S(=O)(c1cc(Cl)sc1Cl)N(CCC(O)(C(F)(F)F)C(F)(F)F)Cc1cccc(O)c1` [TCMDC-133476], for which the “% Inhibition” value is given as 47.79%.

Consider `N#Cc1ccc(-c2ccc(C(=O)NCCCCN3CCC(c4nc5ccccc5[nH]4)CC3)cc2)cc1` [TCMDC-133362], for which the “% Inhibition” value was 24.39%. Under `O=C(/C=C/c1ccc(Cl)c(Cl)c1)N1CCC(CN2CCC(c3c(-c4ccccc4)[nH]c4ccccc34)CC2)CC1` [TCMDC-140653] stands 54.21%; under `CCCCC#Cc1cnc2nc(N)[nH]c(=O)c2n1` [TCMDC-137943], 7.746%.

Take `COc1ccccc1C1CCN(C2CCC(NC(=O)/C=C/c3ccc(C(F)(F)F)cc3)CC2)CC1` (stereo not drawn) [TCMDC-133487]: the “% Inhibition” value is reported as 28.53%. As to `Nc1nc(Nc2cccc(Cl)c2)ncc1C(=O)NCc1ccncc1` [TCMDC-135688], the “% Inhibition” value is listed as 0.6434%.

As for `COc1cccc(NC(=O)Cn2c(C)c(C(=O)C(F)(F)F)c3ccccc32)c1` [TCMDC-123800], the “% Inhibition” value was determined as 60.17%. To `O=C(NC(CCCN1CCC(c2ccccc2)CC1)c1ccc(Cl)c(Cl)c1)c1cc(C(F)(F)F)cc(C(F)(F)F)c1` (stereo not drawn) [TCMDC-141900] belongs 23.85%. Under `CN1CCC(NCc2ccc(S(=O)(=O)Nc3ccc(Oc4cccc(Cl)c4)cc3)cc2)CC1` [TCMDC-136201] stands 14.91%; under `CC1(C)N=C(N)NC(NOCc2ccc(Cl)c(Cl)c2)=N1` [TCMDC-131606], -8.519%. As for `COc1ccc(Br)cc1C1C2C(=O)N(c3ccc(Br)cc3)C(=O)C2C2(C(=O)O)CC(OCc3ccccc3)CN12` (stereo not drawn) [TCMDC-139264], the “% Inhibition” value is 14.59%. In the case of `COc1nc2c(CCN3CC[C@H](NCc4ccc5c(c4)NC(=O)CO5)[C@H](O)C3)c(Cl)cnc2cc1F` [TCMDC-135805], the “% Inhibition” value was -8.55%. To `CS(=O)(=O)NCCCNCc1ccc(-c2ccc(-c3nc4cc(C(F)(F)F)ccc4[nH]3)cc2)cc1.O=C(O)C(F)(F)F` [TCMDC-133080] belongs -31.8%.

As to `CC(C)c1ccc(NC(=O)c2ccc(C(=O)NC3CCN(CC4CCCCC4)C3)cc2)cc1` (stereo not drawn) [TCMDC-136743], the “% Inhibition” value is reported as -27.55%.

With `O=C(Nc1ccc(SC(F)(F)F)cc1)Nc1ccnc2ccccc12` [TCMDC-139287], the “% Inhibition” value is recorded as 73.37%.

On to `COc1cccc(Nc2nc(Nc3cccc(C#N)c3)cc(C(F)(F)F)n2)c1` [TCMDC-133462], for which the “% Inhibition” value was found to be -24.01%.

Take `Cc1nc2nc(N)nc(N)c2c(C)c1Cc1ccccc1` [TCMDC-137670]: the “% Inhibition” value turned out to be -13.55%. To `COc1cc2[nH]c(-c3ccc(O)cc3)c(C)c(=O)c2c(OC)c1OC` [TCMDC-137449] belongs 59.36%. To `COc1ccc(Cc2nc3c(n2C(C)=O)SC(c2ccc(Cl)c(Cl)c2)=NN3C(C)=O)cc1` [TCMDC-125189] belongs 18.21%. Turning to `CNC(=O)c1ccccc1Nc1nc(Nc2ccc(CCN3CCN(C)CC3)cc2)ncc1Cl` [TCMDC-133800], the “% Inhibition” value was 8.334%.

`CCCCNC(=O)[C@H](Cc1ccccc1)NC(=O)c1ccc(O)c(-c2ccc(Cl)c(Cl)c2)c1` [TCMDC-140840]: the “% Inhibition” value is given as 16.49%. To `Cc1cc(N[C@@H](Cc2ccccc2)C(=O)NCCc2ccccc2)nc(NCCc2ccc(F)cc2)n1` [TCMDC-134867] belongs 49.67%; to `O=C(NC1CCN(CCN2CCC(c3cn(CCO)c4ccccc34)CC2)CC1)c1ccc(-c2ccc(C(F)(F)F)cc2)cc1` [TCMDC-138871], 111.6%. To `NC1=NC(c2ccccc2)N(c2ccc(Cl)c(Cl)c2)C(N)=N1` (stereo not drawn) [TCMDC-136305] belongs 1.025%; to `O=C(CSc1nc(-c2ccccc2Cl)ns1)Nc1cccc(Cl)c1` [TCMDC-124548], 67.64%; to `COc1cc(NCCCNCc2cn(S(=O)(=O)c3ccccc3)c3ccccc23)nc2ccccc12` [TCMDC-140214], 73.5%. Under `COc1ccc(CN(C)CCCc2ccc(NC(=O)c3cc4ccccc4[nH]3)cc2)cc1OC` [TCMDC-131855] stands -11.14%. As to `CC(=O)C1=NN(c2ccc(C)cc2)C(c2cccs2)N1c1ccccc1` (stereo not drawn) [TCMDC-125627], the “% Inhibition” value is -78.13%. As for `CN(C(=O)Nc1ccc(C(F)(F)F)cc1)C1CCN(CCCCCNC(=O)/C=C/c2ccc(Cl)c(Cl)c2)CC1` [TCMDC-139524], the “% Inhibition” value is recorded as 54.85%.

As to `COc1cc(NCC(O)CNc2cc(Cl)nc3ccccc23)nc2ccccc12` (stereo not drawn) [TCMDC-139359], the “% Inhibition” value was 31.96%.

Turning to `FC(F)(F)COc1ccc2ccccc2c1CNCCCCCCNCc1c(OCC(F)(F)F)ccc2ccccc12` [TCMDC-137816], the “% Inhibition” value worked out at 113.4%. Under `CCC(C)(C)c1ccc(OCC(O)CN2CCCCC2)c(C(C)(C)CC)c1` (stereo not drawn) [TCMDC-123833] stands 2.758%. To `COc1cccc(-c2cc(C(=O)Nc3cc(Oc4ccc(O)cc4)cc([N+](=O)[O-])c3)on2)c1` [TCMDC-125290] belongs -10.41%. To `COc1ccc2nccc(N3CCC(CCNCc4ccc5c(n4)NC(=O)CS5)CC3)c2n1` [TCMDC-141944] belongs 32.25%; to `C=C(C)C1CC=C(CN2CCC(N3CCc4cc(NC(=O)c5cc(C)on5)ccc43)C2)CC1` (stereo not drawn) [TCMDC-135089], 10.83%; to `Cc1cc(C=C(P(=O)(OC(C)C)OC(C)C)P(=O)(OC(C)C)OC(C)C)c2ccccc2c1O` [TCMDC-138940], 80.96%. For `CCCC(CNCc1cccc(C)c1)CNc1cc(=O)c2ccccc2[nH]1` (stereo not drawn) [TCMDC-139435], the “% Inhibition” value stood at 10.27%. Under `COc1ccc(Nc2nccc(NCCNC(=O)Nc3ccccc3F)n2)cc1` [TCMDC-133645] stands -48.4%; under `c1cnc2ccc(NCc3ccc(-c4ccc(CNC5CCCC5)cc4)cc3)cc2c1` [TCMDC-140727], 45.47%; under `CC(=O)Nc1ccc(CN2CCc3ccc(NS(=O)(=O)c4ccc(-c5cccc(C(F)(F)F)c5)cc4)cc3CC2)s1` [TCMDC-132328], 7.357%. To `O=C(Nc1ccccc1)N(Cc1ccccc1-c1cccc(CNCCc2ccccc2)c1)C1CCN(Cc2ccccc2)CC1` [TCMDC-140580] belongs 102.3%; to `CC(C)(NCc1ccc(OC(F)(F)F)cc1)c1nc(-c2ccc(Cl)c(O)c2)c(-c2ccncc2)[nH]1` [TCMDC-140709], -27.3%. Under `CC1(CCCCN2CC=C(c3c[nH]c4ccccc34)CC2)C(=O)Nc2ccccc21` (stereo not drawn) [TCMDC-140717] stands -30.41%; under `OC(CN1CCN(C2CCCCC2)CC1)Cn1c2ccccc2c2cc(Br)ccc21` (stereo not drawn) [TCMDC-124167], -21.87%; under `Fc1ccc2nc(-c3ccc(-c4cccc(CN5CCC(CCN6CCCCC6)CC5)c4)cc3)[nH]c2c1` [TCMDC-133933], 114%.

As to `CC(C)N1CCN(C(=O)c2ccc(CNCCCN3CCN(c4ccccc4C(F)(F)F)CC3)s2)CC1` [TCMDC-136704], the “% Inhibition” value is recorded as 40.48%. To `CCOC(=O)C1=C(C)N=c2sc(=Cc3ccccc3O)c(=O)n2C1c1ccc(OC)c2ccccc12` (stereo not drawn) [TCMDC-124109] belongs 14.77%. To `Cc1noc(-c2ccc3c(c2)CCN(CCC2CCC(NC(=O)/C=C/c4ccc(F)cc4)CC2)CC3)n1` (stereo not drawn) [TCMDC-139865] belongs -60.69%; to `O=C(NCc1cccc(F)c1)Nc1ccc(-c2cccc(-c3nc4ccc(F)cc4[nH]3)c2)cc1` [TCMDC-133296], 0.06231%. Consider `Nc1nc(N)c2c(ccc3c2ccn3CCCC2CCCNC2)n1` (stereo not drawn) [TCMDC-138618], for which the “% Inhibition” value is listed as 26.76%.
